Source: PubChem BioAssay (Tox21)
Records with an inconclusive call do not appear. Active and inactive are the calls of the source. Unless noted, the call rests on the fitted dose curve; in most records, active means well fitted curve in the direction sought with a large enough effect in the repeat runs; inconclusive means weak or mixed curves; inactive means no such curve, though single readings can be large; an effect the other way counts as inactive or inconclusive.

Columns and labels:
[1] = qHTS assay to identify small molecule agonists of the peroxisome proliferator-activated receptor delta (PPARd) signaling pathway - cell viability counter screen (AID 743211); further: nearly all actives have a fitted effect of over 55% in size
In short: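 Tox21 library compounds, delivered in DMSO, were incubated 17 h with PPARd-bla HEK293H cells; cytotoxicity was taken from CellTiter-Glo luminescence read 30 min after reagent addition.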

[2] = qHTS assay to identify small molecule antagonists of the peroxisome proliferator-activated receptor delta (PPARd) signaling pathway - cell viability counter screen (AID 743213); further: nearly all actives have a fitted effect of over 50% in size
In short: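 In this counter screen, HEK293H cells carrying a UAS-beta-lactamase reporter are co-treated with test compounds and 300 nM L165041 (final) for 17 h at 37 C; cell viability is quantified by CellTiter-Glo luminescence.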

[3] = qHTS assay to identify small molecule agonists of the farnesoid-X-receptor (FXR) signaling pathway - cell viability counter screen (AID 743218); further: nearly all actives have a fitted effect of over 45% in size
In short: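 Quantitative HTS counter screen measuring ATP-based viability via CellTiter-Glo luminescence in HEK 293T cells carrying a UAS-driven beta-lactamase reporter, after 16 h compound exposure at 37 C.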

[4] = qHTS assay to identify small molecule antagonists of the farnesoid-X-receptor (FXR) signaling pathway - cell viability counter screen (AID 743221; active means well fitted cell-killing curve with a large enough effect in the repeat runs, not every such curve was filed as active; further: nearly all actives have a fitted effect of over 50% in size)
In short: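 Cytotoxicity is taken from ATP luminescence (CellTiter-Glo, 30 min, room temperature) in FXR-bla HEK 293T cells previously incubated 16 h at 37 C with compound and chenodeoxycholic acid at 50 uM final.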

[5] = biological target: Vitamin D3 receptor (Homo sapiens) (UniProt P11473); experiment: qHTS assay to identify small molecule agonists of the vitamin D receptor (VDR) signaling pathway (AID 743222; calls by dose curve)
Sequence of Vitamin D3 receptor (Homo sapiens) (P11473 whole entry, looked up): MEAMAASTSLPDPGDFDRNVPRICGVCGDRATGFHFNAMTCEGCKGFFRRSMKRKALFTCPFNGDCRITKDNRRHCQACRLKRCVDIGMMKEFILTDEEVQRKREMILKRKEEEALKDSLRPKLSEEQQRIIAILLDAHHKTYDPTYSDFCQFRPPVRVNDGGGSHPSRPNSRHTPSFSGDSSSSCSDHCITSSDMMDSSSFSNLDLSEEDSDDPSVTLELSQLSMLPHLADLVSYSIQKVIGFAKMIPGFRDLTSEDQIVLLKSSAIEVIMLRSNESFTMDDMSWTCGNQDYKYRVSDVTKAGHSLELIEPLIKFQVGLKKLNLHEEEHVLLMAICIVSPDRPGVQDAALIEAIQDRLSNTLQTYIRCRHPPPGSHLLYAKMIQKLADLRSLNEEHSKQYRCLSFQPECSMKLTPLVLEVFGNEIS
In short: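 Tox21 cell reporter format: VDR-bla line, 16 h compound exposure in 5% CO2 at 37C, then fluorescence intensity after 2 h with LiveBLAzer B/G FRET substrate.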

[6] = biological target: Vitamin D3 receptor (Homo sapiens) (UniProt P11473); experiment: qHTS assay to identify small molecule antagonists of the vitamin D receptor (VDR) signaling pathway (AID 743223; active means well fitted inhibition curve with a large enough effect in the signal ratio in the repeat runs, not every such curve was filed as active; the % refers to the signal ratio)
In short: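 Quantitative HTS in VDR-bla reporter cells stimulated with 1alpha,25-dihydroxyvitamin D3, 3 nM final. Compound exposure 16 h, 37C, 5% CO2. Read-out: beta-lactamase FRET substrate fluorescence, 2 h RT.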

[7] = qHTS assay to identify small molecule antagonists of the vitamin D receptor (VDR) signaling pathway - cell viability counter screen (AID 743225); further: nearly all actives have a fitted effect of over 50% in size
In short: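 Same-well multiplex: following 16 h treatment of HEK 293T cells carrying a UAS-driven beta-lactamase reporter with compound and agonist (3 nM final), and a 2 h FRET substrate step, CellTiter-Glo was added and luminescence read after 30 min.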

[8] = qHTS assay to identify small molecule agonists of the NFkB signaling pathway (AID 1159509; active means well fitted curve in the direction sought with a large enough effect in the signal ratio in the repeat runs, not every such curve was filed as active; the % refers to the signal ratio; further: series mostly up to about 61 µM)
In short: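 Beta-lactamase reporter assay run in quantitative high-throughput format on an NF-kB-responsive ME-180 line, with 5 hr compound treatment and a FRET-based blue/green fluorescence readout.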

[9] = qHTS assay to identify small molecule agonists of the endoplasmic reticulum stress response signaling pathway (AID 1159516; active means well fitted activation curve with a large enough effect in the signal ratio in the repeat runs, not every such curve was filed as active; the % refers to the signal ratio)
In short: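 Fluorescence at 460 and 530 nm (405 nm excitation) reports beta-lactamase from an ER stress response element in HeLa cells treated 5 hr at 37 C.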

[10] = qHTS assay to identify small molecule agonists of the endoplasmic reticulum stress response signaling pathway - cell viability counter screen (AID 1159517; calls by dose curve; further: series mostly up to about 61 µM; nearly all actives have a fitted effect of over 50% in size)
In short: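 After overnight attachment, ESRE-bla HeLa cells were treated with Tox21 library compounds for 5 hr. CellTiter-Glo luminescence, read 30 min post-addition at room temperature, reported viability.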

[11] = qHTS assay to identify small molecule antagonists of the retinoid-related orphan receptor gamma (ROR-gamma) signaling pathway - cell viability counter screen (AID 1159520); further: nearly all actives have a fitted effect of over 50% in size
In short: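 Cytotoxicity was read from cellular ATP (CellTiter-Glo luminescence) after 16 hr at 37 C with 1 uM doxycycline induction. The inducer was added 2 hr after compound transfer to Tet-on ROR gamma CHO cells.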

[12] = biological target: Nuclear receptor ROR-gamma (Homo sapiens) (UniProt P51449); experiment: qHTS assay to identify small molecule antagonists of the retinoid-related orphan receptor gamma (ROR-gamma) signaling pathway (AID 1159521)
In short: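 Inducible-expression reporter assay: doxycycline (1 uM final) switched on RORγ in CHO cells bearing a ROR response element-luciferase construct, with test compounds present from 2 h beforehand. Decreased luminescence after 16 h defined antagonist activity.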

[13] = qHTS assay to identify small molecule agonists of the AP-1 signaling pathway - cell viability counter screen (AID 1159525; calls by dose curve; further: nearly all actives have a fitted effect of over 55% in size)
In short: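 Intracellular ATP by Cell Titer Glo luminescence (30 min, RT) in the same ME-180 AP-1-bla wells after the 5 h compound exposure at 37 °C. Normalised to tetra n-octyl ammonium bromide and DMSO controls.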

[14] = qHTS assay to identify small molecule agonists of the AP-1 signaling pathway (AID 1159526; calls by dose curve)
[15] = biological target: Peroxisome proliferator-activated receptor delta (Homo sapiens) (UniProt Q03181); experiment: qHTS assay to identify small molecule agonists of the peroxisome proliferator-activated receptor delta (PPARd) signaling pathway (AID 743212; calls by dose curve;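 further: HEK293H cells with PPARd UAS beta-lactamase reporter GeneBLAzer system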)
Sequence of Peroxisome proliferator-activated receptor delta (Homo sapiens) (Q03181 whole entry, looked up): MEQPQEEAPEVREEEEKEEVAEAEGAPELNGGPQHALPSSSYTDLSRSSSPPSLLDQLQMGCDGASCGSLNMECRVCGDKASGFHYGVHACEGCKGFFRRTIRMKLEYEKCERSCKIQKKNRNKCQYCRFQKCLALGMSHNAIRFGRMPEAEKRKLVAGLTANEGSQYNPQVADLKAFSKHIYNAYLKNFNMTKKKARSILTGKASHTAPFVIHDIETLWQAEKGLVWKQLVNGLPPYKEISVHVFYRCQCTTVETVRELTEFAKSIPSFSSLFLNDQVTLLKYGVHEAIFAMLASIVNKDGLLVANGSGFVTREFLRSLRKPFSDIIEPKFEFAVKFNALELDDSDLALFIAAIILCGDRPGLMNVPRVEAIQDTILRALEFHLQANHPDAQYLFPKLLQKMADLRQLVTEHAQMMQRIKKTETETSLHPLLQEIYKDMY
In short: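 Steps: seed PPARd-bla HEK293H cells; incubate 5 h, 37 C, 5% CO2; add compounds in DMSO; incubate, 37 C; add LiveBLAzer B/G FRET substrate; hold 2 h at room temperature; measure fluorescence.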

[16] = qHTS assay to identify small molecule agonists of the vitamin D receptor (VDR) signaling pathway - cell viability counter screen (AID 743224)
In short: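 CellTiter-Glo viability readout on VDR-bla cells, measured after 16 h of compound treatment at 37C in the same wells.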

[17] = biological target: Peroxisome proliferator-activated receptor delta (Homo sapiens) (UniProt Q03181); experiment: qHTS assay to identify small molecule antagonists of the peroxisome proliferator-activated receptor delta (PPARd) signaling pathway (AID 743215; active means well fitted inhibition curve with a large enough effect in the signal ratio in the repeat runs, not every such curve was filed as active; the % refers to the signal ratio;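 further: cells stimulated with agonist L165041 at 300 nM final during compound exposure; series mostly up to about 62 µM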)
In short: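 Here, a reporter line (HEK293H, beta-lactamase under a UAS) measures PPARd signaling. Compounds are tested against agonist L165041 at 300 nM final concentration over 17 h at 37 C, with fluorescence read after substrate.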

[18] = biological target: Bile acid receptor (Homo sapiens) (UniProt Q96RI1); experiment: qHTS assay to identify small molecule antagonists of the farnesoid-X-receptor (FXR) signaling pathway (AID 743217; active means well fitted inhibition curve with a large enough effect in the signal ratio in the repeat runs, not every such curve was filed as active; the % refers to the signal ratio)
Sequence of Bile acid receptor (Homo sapiens) (Q96RI1 whole entry, looked up): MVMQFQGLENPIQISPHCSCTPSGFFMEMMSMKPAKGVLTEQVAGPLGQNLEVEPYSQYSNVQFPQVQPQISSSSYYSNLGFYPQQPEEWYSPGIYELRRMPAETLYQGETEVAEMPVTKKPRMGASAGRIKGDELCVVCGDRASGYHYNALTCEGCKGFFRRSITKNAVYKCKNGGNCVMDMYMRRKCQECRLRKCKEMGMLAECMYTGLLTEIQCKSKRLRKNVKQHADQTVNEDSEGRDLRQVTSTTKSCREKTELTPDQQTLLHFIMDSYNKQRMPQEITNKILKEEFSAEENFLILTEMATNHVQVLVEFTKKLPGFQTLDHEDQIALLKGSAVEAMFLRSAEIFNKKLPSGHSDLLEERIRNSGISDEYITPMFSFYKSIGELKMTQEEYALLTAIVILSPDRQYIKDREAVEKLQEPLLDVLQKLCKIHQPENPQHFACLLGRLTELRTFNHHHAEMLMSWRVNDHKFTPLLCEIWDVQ
In short: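 Test compounds are pin-transferred onto FXR-bla HEK 293T cells, then chenodeoxycholic acid is added at 50 uM final. After 16 h at 37 °C, LiveBLAzer B/G substrate is applied for 2 h at room temperature and fluorescence read.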

[19] = biological target: Bile acid receptor (Homo sapiens) (UniProt Q96RI1); experiment: qHTS assay to identify small molecule agonists of the farnesoid-X-receptor (FXR) signaling pathway (AID 743220; active means well fitted activation curve with a large enough effect in the signal ratio in the repeat runs, not every such curve was filed as active; the % refers to the signal ratio)
In short: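 FXR-UAS-bla HEK 293T cells carrying a UAS-driven beta-lactamase reporter were plated for 5 h at 37C/5% CO2, then exposed to DMSO-dissolved Tox21 10K compounds for 16 h at 37C. A LiveBLAzer B/G FRET substrate was loaded for 2 h at room temperature before fluorescence reading.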

[20] = qHTS assay to identify small molecule agonists of the NFkB signaling pathway - cell viability counter screen (AID 1159515; calls by dose curve; further: series mostly up to about 61 µM; nearly all actives have a fitted effect of over 55% in size)
In short: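 Tox21 library compounds were tested for cytotoxicity against NFkB-bla ME-180 cells during a 5 hr exposure at 37 C. CellTiter-Glo luminescence served as the viability read-out.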

Measured: Potency

Cc1ccc(Cl)cc1Cl
inactive: [1] | [2] | [3] | [4] | [5] | [6] | [7] | [8] | [9] | [10] | [11] | [12] | [13] | [14]

C=C1CC[C@H]2C[C@@H]1C2(C)C
inactive: [1] | [15] | [2] | [3] | [4] | [5] | [6] | [16] | [7] | [8] | [9] | [10] | [11] | [12] | [13] | [14]

C[N+](C)(C)CCCCCC[N+](C)(C)C
inactive: [1] | [15] | [2] | [17] | [18] | [3] | [19] | [4] | [16] | [7] | [8] | [9] | [11] | [12] | [13] | [14]

CC(=O)OCC(=O)[C@@]1(O)CC[C@H]2[C@@H]3CCC4=CC(=O)CC[C@]4(C)[C@H]3C(=O)C[C@@]21C
inactive: [1] | [15] | [2] | [3] | [7] | [20] | [9] | [10] | [11] | [12] | [14]

O=C[C@H](O)[C@@H](O)[C@H](O)[C@H](O)CO
inactive: [1] | [2] | [3] | [4] | [16] | [7] | [20] | [9] | [10] | [11] | [12] | [13] | [14]

O=C(O)c1ccccc1OP(=O)(O)O
inactive: [1] | [15] | [17] | [3] | [5] | [6] | [7] | [8] | [9] | [10] | [11] | [12] | [14]

CCCCCCCCCCCCN(CCCCCCCCCCCC)CCCCCCCCCCCC
inactive: [1] | [15] | [2] | [17] | [3] | [4] | [5] | [6] | [16] | [7] | [8] | [9] | [10] | [11] | [12] | [13] | [14]

NCCc1cnc[nH]1
inactive: [1] | [2] | [3] | [4] | [16] | [7] | [8] | [9] | [10] | [11] | [12] | [13] | [14]

CC(C)NCC(O)c1ccc(NS(C)(=O)=O)cc1 (stereo not given)
inactive: [1] | [15] | [2] | [17] | [3] | [5] | [6] | [16] | [7] | [8] | [9] | [11] | [12] | [13] | [14]

CCCN1CCCC[C@H]1C(=O)Nc1c(C)cccc1C
inactive: [1] | [15] | [17] | [18] | [3] | [19] | [4] | [6] | [16] | [7] | [8] | [9] | [10] | [11] | [12] | [14]

CCc1cccc2c(CCO)c[nH]c12
inactive: [1] | [2] | [17] | [3] | [4] | [5] | [6] | [16] | [7] | [8] | [9] | [10] | [11] | [12] | [13] | [14]
